# Assay results published in PubChem BioAssay.
# Results filed as inconclusive are left out. Activity calls are given as the source filed them. Unless noted, no cut-off is given here; in the data, nearly all actives have AC50 up to about 26 µM.
# Columns and labels:
# [1] = growth inhibition of DIPG glioma cells, dose response, cell-based, SU-DIPG-XVII, MIPE5.0, CellTiter-Glo, qHTS (AID 1347060); details: SU-DIPG-XVII viability, CellTiter-Glo ATP luminescence;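 for AC50: cells exposed to compound for 48 hours before viability readout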
# [2] = growth inhibition of DIPG glioma cells, dose response, cell-based, SU-DIPG-XIII, MIPE4.0, CellTiter-Glo, qHTS (AID 1347061; cut-off not given, nearly all actives have AC50 up to about 37 µM;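 note: cells exposed to compound for 48 hours before readout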); details: SU-DIPG-XIII viability, CellTiter-Glo ATP luminescence
# [3] = growth inhibition of DIPG glioma cells, dose response, cell-based, JHH-DIPG-1, MIPE4.0, CellTiter-Glo, qHTS (AID 1347062; cut-off not given, nearly all actives have AC50 up to about 27 µM;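 for AC50: cells exposed to compound for two days before readout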); details: JHH-DIPG-1 viability, CellTiter-Glo ATP luminescence
# [4] = growth inhibition of DIPG glioma cells, dose response, cell-based, SU-DIPG-IV, MIPE4.0, CellTiter-Glo, qHTS (AID 1347063; cut-off not given, nearly all actives have AC50 up to about 30 µM;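 note: compound exposure lasted 48 hours before the viability readout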); details: SU-DIPG-IV viability, CellTiter-Glo ATP luminescence
# [5] = growth inhibition of DIPG glioma cells, dose response, cell-based, SU-DIPG-XIII, MIPE5.0, CellTiter-Glo, qHTS (AID 1347064; cut-off not given, nearly all actives have AC50 up to about 23 µM;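 for AC50: cells exposed to compound for 48 hours before the viability read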); details: SU-DIPG-XIII viability, CellTiter-Glo ATP luminescence
# [6] = viability loss in pontine glioma line – cell-based, SU-DIPG-XXV, MIPE5.0, CellTiter-Glo, qHTS, dose response (AID 1347065); details: CellTiter-Glo ATP luminescence;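 note: cells exposed to compound for 48 hours before ATP readout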
# [7] = SU-DIPG-VI glioma cell viability, MIPE4.0 library, CellTiter-Glo luminescence, qHTS (AID 1347066; cut-off not given, nearly all actives have AC50 up to about 30 µM;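 note: cells exposed to compound for 48 hours before readout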); details: CellTiter-Glo ATP luminescence
# [8] = JHH-DIPG-1 glioma cell viability, MIPE5.0 library, CellTiter-Glo luminescence, qHTS (AID 1347067); details: JHH-DIPG-1 glioma viability, CellTiter-Glo ATP luminescence;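 note: cells exposed to compound for 48 hours before readout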
# [9] = SU-DIPG-XXV glioma cell viability, MIPE5.0 library, qHTS (AID 1347068; cut-off not given, nearly all actives have IC50 up to about 30 µM;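 for IC50: cells exposed to compound for 48 hours before viability readout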)
# [10] = liver-stage malaria parasite growth inhibition, primary screen, cell-based, HepG2, luciferase luminescence, HepG2 viability (AID 624349; in the data active = parasite load remaining mostly below about 12%, no sharp cut-off; inactive = mostly above about 10%;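 note: 100% = mean of DMSO negative control wells on the same plate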); details: P. berghei liver stage in HepG2, luciferase luminescence, concentration not given here; parasite load remaining: stronger effect = lower value; viability: measured here: HepG2 viability without parasites
# [11] = tested on: Aerobactin synthetase IucA (Klebsiella pneumoniae); assay: IucA aerobactin synthetase inhibitors, biochemical, Tocris library, absorbance (AID 1345561; call rule not given here;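 note: 100% = enzyme without compound and 0% = no enzyme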); details: purified IucA enzyme assay, absorbance (OD) read-out; stronger effect = lower value;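 tested at 8 µM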
# [12] = sensitizers of A549 cells to miR-34 induction, primary screen, imaging, A549 dox-inducible miR-34, nuclei and caspase counts (AID 1347080;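 active = compounds whose cell count with miR-34 switched on is under 0.7 times the count with it off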); details: A549 miR-34 inducible, Hoechst nuclei count, 48 h
# [13] = viability rescue of complex I mutant cybrids, primary screen, cell-based, galactose medium, ATP luminescence (AID 1645843;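 active = z-score of at least 1.8 in each of two replicates, scored against plate mean and spread of sample wells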;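 note: positive z means more ATP and so rescue of galactose-driven cybrid death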); details: complex I mutant cybrid cells, 72 h, stronger effect = higher value
# [14] = stronger effect = lower value, cell number ratio, induced over uninduced
# [15] = measured here: relative caspase fold change +Dox/-Dox
# [16] = measured here: total cells with miR-34 induction, stronger effect = lower value
# [17] = measured here: total cells without miR-34 induction
structure (smiles),measurement,setting,value
C=CCNc1c(O)cc2c(O)c1C[C@@H](C)C[C@H](OC)[C@H](O)[C@@H](C)/C=C(/C)[C@H](OC(N)=O)[C@@H](OC)/C=C\C=C(\C)C(=O)N2,AC50,[1],0.525 µM (active)
same,AC50,[2],1.05 µM (active)
same,AC50,[3],0.332 µM (active)
same,AC50,[4],0.148 µM (active)
same,AC50,[5],1.66 µM (active)
same,AC50,[6],3.72 µM (active)
same,AC50,[7],14.8 µM (active)
same,AC50,[8],0.468 µM (active)
COc1cc(C(=O)NC(N)=Nc2ccc(C)c(NC(=O)c3ccc(-c4ccccc4)cc3)c2)cc(OC)c1OC,AC50,[1],16.6 µM (active)
COc1cc2c(Oc3ccc(-c4cnc(Nc5ccc(F)cc5)n(C)c4=O)cc3F)ccnc2cc1OCCCN1CCOCC1,AC50,[1],3.32 µM (active)
same,AC50,[2],14.8 µM (active)
same,AC50,[3],18.7 µM (active)
same,AC50,[4],16.6 µM (active)
same,AC50,[5],3.72 µM (active)
same,AC50,[6],2.09 µM (active)
same,AC50,[7],9.35 µM (active)
same,AC50,[8],9.34 µM (active)
same,IC50,[9],6.61 µM (active)
COc1cc(C)c(Sc2cnc(NC(=O)c3ccc(CNC(C)C(C)(C)C)cc3)s2)cc1C(=O)N1CCN(C(C)=O)CC1 (centres undefined),AC50,[1],10.5 µM (active)
same,AC50,[2],16.6 µM (active)
same,AC50,[3],20.9 µM (active)
same,AC50,[4],7.43 µM (active)
same,AC50,[5],6.61 µM (active)
same,AC50,[6],4.17 µM (active)
same,AC50,[7],18.7 µM (active)
Cc1cnc(Nc2ccc(F)cc2Cl)nc1-c1c[nH]c(C(=O)N[C@H](CO)c2cccc(Cl)c2)c1,AC50,[1],1.32 µM (active)
same,AC50,[2],18.7 µM (active)
same,AC50,[3],0.833 µM (active)
same,AC50,[4],0.469 µM (active)
same,AC50,[5],1.32 µM (active)
same,AC50,[6],2.09 µM (active)
same,AC50,[7],18.7 µM (active)
same,AC50,[8],0.833 µM (active)
same,IC50,[9],9.34 µM (active)
COc1ccc(Nc2cc(-c3cnc(N)nc3)nc(N3CCOCC3)n2)cn1,AC50,[1],2.95 µM (active)
same,AC50,[2],18.7 µM (active)
same,AC50,[3],5.9 µM (active)
same,AC50,[4],4.69 µM (active)
same,AC50,[5],1.66 µM (active)
same,AC50,[6],1.32 µM (active)
same,AC50,[7],4.18 µM (active)
O=c1cc(N2CCOCC2)nc2c3ccccc3ccn12,parasite load remaining,[10],31.9% (inactive)
same,viability,[10],94.8%
same,remaining activity,[11],126% (inactive)
same,fold change,[12]; [14],0.935 (inactive)
same,fold change,[12]; [15],1.52
same,cell count,[12]; [16],8560
same,cell count,[12]; [17],9160
same,z-score,[13],1.56 (inactive)
NS(=O)(=O)c1ccc(NC(=S)N2CCN(C/C=C/c3ccccc3)CC2)cc1,outcome,[1],inactive
CC(C)[C@H](O)C(=O)N[C@@H](C)C(=O)N[C@@H]1C(=O)N(C)CCc2ccccc21,outcome,[1],inactive
same,outcome,[2],inactive
same,outcome,[3],inactive
same,outcome,[4],inactive
same,outcome,[5],inactive
same,outcome,[6],inactive
same,outcome,[7],inactive
same,outcome,[8],inactive
same,outcome,[9],inactive
C[C@@]12O[C@@H](C[C@]1(O)CO)n1c3ccccc3c3c4c(c5c6ccccc6n2c5c31)CNC4=O,AC50,[1],2.95 µM (active)
same,AC50,[2],4.69 µM (active)
same,AC50,[3],2.96 µM (active)
same,AC50,[4],8.33 µM (active)
same,AC50,[5],1.32 µM (active)
same,AC50,[6],0.186 µM (active)
same,AC50,[7],8.33 µM (active)
same,AC50,[8],1.86 µM (active)
same,IC50,[9],2.63 µM (active)
CC(C)(C)C[C@H]1N[C@@H](C(=O)NC2CCC(O)CC2)[C@H](c2cccc(Cl)c2F)[C@@]12C(=O)Nc1cc(Cl)ccc12 (some centres undefined),AC50,[1],23.5 µM (active)
O=C1NC(=O)/C(=C/c2ccc3nccc(-c4ccncc4)c3c2)S1,AC50,[1],1.18 µM (active)
same,AC50,[2],0.743 µM (active)
same,AC50,[3],1.05 µM (active)
same,AC50,[4],0.0833 µM (active)
same,AC50,[5],1.48 µM (active)
same,AC50,[6],0.468 µM (active)
same,AC50,[7],0.264 µM (active)
same,AC50,[8],1.48 µM (active)
same,IC50,[9],1.32 µM (active)
C=C(C)[C@@H]1CC[C@]2(C)CC[C@]3(C)[C@H](CC[C@@H]4[C@@]5(C)CC[C@H](O)C(C)(C)[C@@H]5CC[C@]43C)[C@@H]12,outcome,[1],inactive
same,outcome,[2],inactive
same,outcome,[3],inactive
same,outcome,[4],inactive
same,outcome,[5],inactive
same,outcome,[6],inactive
same,outcome,[7],inactive
same,outcome,[8],inactive
same,outcome,[9],inactive
NCC(=O)Nc1cncc(-c2nn3c(=O)cc(N4CCNCC4)nc3s2)c1,outcome,[1],inactive
C=CC(=O)N1CCc2ccc(-n3c(=O)ccc4cnc5ccc(-c6cnn(C)c6)cc5c43)cc21,AC50,[1],0.229 µM (active)
same,AC50,[2],8.33 µM (active)
same,AC50,[3],7.43 µM (active)
same,AC50,[4],2.35 µM (active)
same,AC50,[5],0.0723 µM (active)
same,AC50,[6],0.144 µM (active)
same,AC50,[7],3.72 µM (active)
same,AC50,[8],1.15 µM (active)
CN(C)C(=O)n1nnnc1Cc1ccc(-c2ccccc2)cc1,remaining activity,[11],82% (inactive)
same,fold change,[12]; [14],1.31 (inactive)
same,fold change,[12]; [15],1.05
same,cell count,[12]; [16],1840
same,cell count,[12]; [17],1400
same,z-score,[13],-0.57 (inactive)
CC(C)C[C@H](CO)Nc1nc(S[C@@H](C)c2ccccc2)nc2nc(N)sc12,outcome,[1],inactive
C[C@H](O)[C@@H]1C(=O)N2C(C(=O)O)=C(S[C@@H]3CN[C@H](CNS(N)(=O)=O)C3)[C@@H](C)[C@@H]12,outcome,[1],inactive
same,outcome,[2],inactive
same,outcome,[3],inactive
same,outcome,[4],inactive
same,outcome,[5],inactive
same,outcome,[6],inactive
same,outcome,[7],inactive
same,outcome,[8],inactive
same,outcome,[9],inactive
Nc1nc(-c2nn(Cc3ccccc3F)c3ncccc23)nc(N)c1N1CCOCC1,outcome,[1],inactive
same,outcome,[2],inactive
same,outcome,[3],inactive
same,outcome,[4],inactive
same,outcome,[5],inactive
same,outcome,[6],inactive
same,outcome,[7],inactive
same,outcome,[8],inactive
same,outcome,[9],inactive
COc1cc2nc(-c3ccc(N4CCN(C)CC4)cc3)nc(NCCN3CCOCC3)c2cc1OC,AC50,[1],14.8 µM (active)
same,AC50,[2],0.332 µM (active)
same,AC50,[3],0.332 µM (active)
same,AC50,[4],0.132 µM (active)
same,AC50,[5],9.34 µM (active)
same,AC50,[6],8.33 µM (active)
same,AC50,[7],0.118 µM (active)
same,AC50,[8],16.6 µM (active)
same,outcome,[9],inactive
OC[C@H]1O[C@@H](n2cnc3c2NC=NC[C@H]3O)C[C@@H]1O,outcome,[1],inactive
same,outcome,[2],inactive
same,outcome,[3],inactive
same,outcome,[4],inactive
same,outcome,[5],inactive
same,outcome,[6],inactive
same,outcome,[7],inactive
same,outcome,[8],inactive
same,outcome,[9],inactive
